Screens: PubChem, Milwaukee Institute for Drug Discovery
Cy5 interf NS3h = Cy5 fluorescence quenchers or enhancers, artefact control for HCV NS3 helicase inhibitor project, biochemical, ChemBridge library, Cy5 readout; fluorescence interference ratio at 100 µM; 6% of 16,000 active; Cy5-dT15 DNA with NS3h, fluorescence interference; actives lie on both sides; signal over control mean, under 1 quenches;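 active means compound fluorescence over control fluorescence at most 0.8, a quencher, or at least a set upper limit, an enhancer; inactive means ratio between 0.8 and the set upper limit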
NS3h inh CB = HCV NS3 helicase inhibitors, primary screen, biochemical, fluorescence polarization, ChemBridge library | NS3h Cy5-dT15 DNA binding | inhibition, % at 100 µM | Hepatitis C virus NS3 helicase | 1.6% of 16,000 active;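 active means inhibition above the average over every tested compound plus 3 SD, cut at about 40% in these data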
HCV NS3h conf = HCV NS3 helicase inhibitors, retest, confirmation, biochemical, fluorescence polarization, ChemBridge library | shares compounds with NS3h inh CB | NS3h binding to Cy5-dT15 DNA | inhibition, % at 100 µM | 20% of 240 active | AID 720485, 2013;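 active means percent inhibition of 50% or more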
SSB FP counter = E. coli SSB-DNA binding inhibitors, counter-screen for HCV NS3 helicase inhibitor project, biochemical, fluorescence polarization, selected ChemBridge compounds; shares compounds with NS3h inh CB; E. coli SSB binding Cy5-dT15; inhibition, % at 100 µM; 40% of 240 active; AID 720486, 2013;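 active means inhibition of at least 50%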;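 further: displacers lower Cy5 polarization so higher inhibition means more SSB displaced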
Target sequence (P0AGE0 whole entry, looked up): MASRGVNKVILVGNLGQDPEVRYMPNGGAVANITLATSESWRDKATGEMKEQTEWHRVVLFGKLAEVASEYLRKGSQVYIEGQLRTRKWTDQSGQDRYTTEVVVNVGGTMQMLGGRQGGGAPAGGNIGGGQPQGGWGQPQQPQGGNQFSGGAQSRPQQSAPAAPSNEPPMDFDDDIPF
Cy5 SSB interf = Cy5 fluorescence interference with SSB-bound oligo, artefact control for HCV NS3 helicase inhibitor project, biochemical, E. coli SSB, selected ChemBridge compounds | shares compounds with NS3h inh CB | Cy5-dT15/E. coli SSB fluorescence interference; actives lie on both sides | fluorescence interference ratio at 100 µM | 8% of 240 active | AID 720487, 2013;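 active means fluorescence interference ratio at or above 1.2, signal boosting, or at or below 0.8, signal quenching; inactive means ratio between 0.8 and 1.2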;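 further: ratio of compound well signal to mean negative control signal so 1 means no effect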
Cy5 fluor confirm = Cy5-DNA-NS3h complex fluorescence interference, confirmation, artefact control for HCV NS3 helicase inhibitor project, biochemical, ChemBridge library; 44% of 240 active; AID 720489, 2013; fluorescence interference ratio at 100 µM, hits read low; Cy5-dT15 DNA/NS3h fluorescence interference counterscreen; shares compounds with NS3h inh CB;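 active means fluorescence interference ratio at or below 0.8 quencher or at or above a set limitenhancer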;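 further: ratio of compound fluorescence to mean of negative controls so 1 means no interference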
An asterisk follows results filed as active; nt = not tested or not shown. Sampled rows, rich in hits. Any-hit rate of the full collection: about 6.9%.

SMILES	Cy5 interf NS3h	NS3h inh CB	HCV NS3h conf	SSB FP counter	Cy5 SSB interf	Cy5 fluor confirm
Cc1[nH]c2cc(S(=O)(=O)O)c(Oc3ccccc3)cc2c1CCN	1	46.0*	26.7	97.6*	0.903	0.96
CC(=O)NC1(c2ccccc2)CC(C)N(C)CC1C (stereo unspecified)	1.07	-0.3	nt	nt	nt	nt
CCc1ccc(CN2CCN(C(=O)COc3ccc(Cl)cc3)CC2)cc1	0.976	11.0	nt	nt	nt	nt
COc1ccc(C=C2C(=O)NC(=O)NC2=O)c(OC)c1	0.849	61.3*	45.7	17.5	0.985	0.992
COc1cc(C=C2C(=O)N(C)C(=O)N(C)C2=O)ccc1OCCOc1ccccc1	0.954	5.1	nt	nt	nt	nt
Cc1cc(/C=C2\C(=O)NC(=O)N(c3cccc(Br)c3)C2=O)c(C)n1C	1.18	5.3	nt	nt	nt	nt
O=C(Nc1ccc(Br)cc1C(=O)c1ccccc1)c1ccc([N+](=O)[O-])cc1	1.07	-8.4	nt	nt	nt	nt
COc1ccc(CN2CCNCC2)c(OC)c1	1.01	-11.3	nt	nt	nt	nt
O=C1NC(=O)N(c2ccc3c(c2)OCO3)C(=O)/C1=C/c1ccc(OCc2cccc(C(=O)O)c2)cc1	1.05	47.7*	20.3	57.5*	0.945	0.751*
O=C1NC(=S)NC(=O)C1=Cc1ccc(OCc2cccc3ccccc23)cc1	0.899	52.6*	28.8	66.0*	0.854	0.868
O=C1NC(=O)N(c2ccccc2F)C(=O)/C1=C/c1ccc(-c2cc(C(=O)O)ccc2Cl)o1	1.07	35.9	92.2*	28.4	0.976	0.831
O=C(Cn1c[n+]([N-][N+](=O)[O-])cn1)Nc1ccc([N+](=O)[O-])cc1	0.999	12.2	nt	nt	nt	nt
Oc1ccc(Br)cc1CN1CCN(Cc2cccc(F)c2)CC1	0.982	0.3	nt	nt	nt	nt
Cc1cccc(N2C(=O)/C(=C/c3ccc(OCc4cccc(C(=O)O)c4)cc3)C(=O)NC2=S)c1	1.03	-6.0	nt	nt	nt	nt
COc1ccccc1CN1CCN(Cc2cc(Br)ccc2O)CC1	1.03	-2.6	nt	nt	nt	nt
O=C1NC(=O)N(c2ccc(Cl)cc2)C(=O)/C1=C\c1cc(Br)cc(Cl)c1O	0.889	14.5	nt	nt	nt	nt
O=C1NC(=S)NC(=O)C1=Cc1ccc(OCc2cccc(C(=O)O)c2)cc1	1.06	58.4*	38.3	89.1*	0.902	0.899
Cc1c(C=O)c2ccccc2n1Cc1ccc(Cl)cc1	1.01	5.3	nt	nt	nt	nt
CC(C)Oc1ccccc1C=C1C(=O)NC(=O)NC1=O	1.04	42.4*	18.2	17.5	0.981	0.921
O=C(NC(O)C(Cl)(Cl)Cl)C1CC=CCC1 (stereo unspecified)	1.12	11.0	nt	nt	nt	nt
Cc1cc(C=C2C(=O)NC(=S)NC2=O)c(C)n1-c1ccccc1	1.01	-0.7	nt	nt	nt	nt
CN(C)C(=O)C(c1ccccc1)c1ccccc1	0.96	-1.3	nt	nt	nt	nt
CCC1(c2ccccc2)C(=O)NC(=O)N(C(=O)c2ccccc2Br)C1=O (stereo unspecified)	1.03	1.3	nt	nt	nt	nt
CC(=O)c1ccc(OC(=O)Cc2ccccc2)cc1	0.96	-4.5	nt	nt	nt	nt
Cc1ccc(N2C(=O)NC(=O)/C(=C\c3ccc(-c4ccc(Cl)c(C(=O)O)c4)o3)C2=O)cc1	0.986	62.2*	75.3*	62.4*	0.921	1.01
SMILES	Cy5 interf NS3h	NS3h inh CB	HCV NS3h conf	SSB FP counter	Cy5 SSB interf	Cy5 fluor confirm
O=[N+]([O-])c1ccc(N2CCOCC2)c(F)c1Br	0.943	-2.4	nt	nt	nt	nt
COc1cccc(CN2CCN(C(=O)Cc3ccccc3)CC2)c1OC	1.04	-24.4	nt	nt	nt	nt
O=C1c2ccccc2C(=O)N1Cc1nc2ccccc2c(=O)n1-c1ccncc1	0.949	-0.7	nt	nt	nt	nt
CCC1(c2ccccc2)C(=O)NC(=O)N(C(=O)c2cccc(F)c2)C1=O (stereo unspecified)	1.05	4.3	nt	nt	nt	nt
O=C(Nc1nc2ccccc2s1)C(Cl)(Cl)Cl	0.943	4.3	nt	nt	nt	nt
CSc1ccc(CN2CCN(Cc3cc(Br)ccc3O)CC2)cc1	0.926	-3.4	nt	nt	nt	nt
O=C1NC(=O)C(=Cc2ccc(-c3ccc(C(=O)O)cc3)o2)C(=O)N1	0.968	69.4*	28.8	32.0	0.903	0.796*
COc1ccc(N2C(=O)/C(=C/c3ccc(-c4cc(C(=O)O)ccc4Cl)o3)C(=O)NC2=S)cc1	1.13	32.7	35.1	67.2*	0.879	0.805*
